Source: PubChem BioAssay AID1159580 (chemical genetic matrix, 2015)
Values joined by “and” are separate entries in the source; they are usually repeats but may differ in a detail not shown here. Identical values can stand only once. Screen size: about 5,500 compounds; about 2,000 (36%) were called active. Inconclusive results (about 18%) are left out. No stated cut-off is given here; in the data, active means normalized growth mostly below about 0.91 (no sharp cut-off); inconclusive means no clear call, values can overlap the other calls; inactive means mostly above about 0.92. Some of the results follow.

Experiment: chemical genetic growth profiling, strain panel (AID 1159580);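 further: tested at 20 µM; growth read once vehicle control cultures reached saturation at 30 °C; 1 = growth at the plate median or of vehicle wells; lower values mean less growth of the strain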
Conditions: growth OD

Measured: normalized growth

CCN(Cc1ccncc1)C(=O)C(CO)c1ccccc1 (stereo unspecified)
inactive: S. cerevisiae deletion strains, locus YJR075W, strain HOC1, active compounds read low 0.989 | S. cerevisiae deletion strains, locus YKL009W, strain mrt4, active compounds read low 1.01 | S. cerevisiae deletion strains, locus YKL068W, active compounds read low 0.982 | S. cerevisiae deletion strains, locus YKL085W, strain MDH1 (second series), active compounds read low 0.977 | S. cerevisiae deletion strains, locus YKL085W, strain MDH1, active compounds read low 0.977 | S. cerevisiae deletion strains, locus YKL160W, strain elf1, active compounds read low 1.02 | S. cerevisiae deletion strains, locus YKL190W, strain CNB1, active compounds read low 0.992 | S. cerevisiae deletion strains, locus YKR001C, strain vps1, active compounds read low 0.999 | S. cerevisiae deletion strains, locus YKR026C, strain gcn3, active compounds read low 1.04 | S. cerevisiae deletion strains, locus YKR091W, strain srl3, active compounds read low 1.02 | S. cerevisiae deletion strains, locus YLL001W, strain dnm1, active compounds read low 1.02 | S. cerevisiae deletion strains, locus YLL026W, active compounds read low 1.03 | S. cerevisiae deletion strains, locus YLL041C, strain sdh2, active compounds read low 1.02 | S. cerevisiae deletion strains, locus YLR027C, strain aat2, active compounds read low 1.02 | S. cerevisiae deletion strains, locus YLR039C, strain RIC1, active compounds read low 0.977 | S. cerevisiae deletion strains, locus YLR058C, strain SHM2, active compounds read low 0.998 | S. cerevisiae deletion strains, locus YLR102C, strain apc9, active compounds read low 0.991 | S. cerevisiae deletion strains, locus YLR113W, strain HOG1, active compounds read low 0.988 | S. cerevisiae deletion strains, locus YLR221C, strain rsa3, active compounds read low 1.03 | S. cerevisiae deletion strains, locus YLR258W, strain gsy2, active compounds read low 1.05 | S. cerevisiae deletion strains, locus YLR262C, strain YPT6 (second series), active compounds read low 1.07 | S. cerevisiae deletion strains, locus YLR262C, strain YPT6, active compounds read low 1.01 | S. cerevisiae deletion strains, locus YLR268W, strain sec22, active compounds read low 0.954 | S. cerevisiae deletion strains, locus YLR320W, strain mms22, active compounds read low 1.02 | S. cerevisiae deletion strains, locus YLR330W, strain CHS5, active compounds read low 0.991 | S. cerevisiae deletion strains, locus YLR342W, strain FKS1 (second series), active compounds read low 1.05 | S. cerevisiae deletion strains, locus YLR342W, strain FKS1, active compounds read low 1.02 | S. cerevisiae deletion strains, locus YLR357W, strain rsc2, active compounds read low 1.04 | S. cerevisiae deletion strains, locus YLR370C, strain arc18, active compounds read low 1.03 | S. cerevisiae deletion strains, locus YLR371W, strain rom2, active compounds read low 0.989 | S. cerevisiae deletion strains, locus YLR384C, strain iki3, active compounds read low 1.03 | S. cerevisiae deletion strains, locus YLR418C, strain cdc73, active compounds read low 0.995 | S. cerevisiae deletion strains, locus YML016C, strain PPZ1, active compounds read low 1 | S. cerevisiae deletion strains, locus YML032C, strain rad52, active compounds read low 0.978 | S. cerevisiae deletion strains, locus YML120C, strain ndi1, active compounds read low 1.03 | S. cerevisiae deletion strains, locus YML124C, strain tub3, active compounds read low 0.997 | S. cerevisiae deletion strains, locus YMR058W, strain fet3, active compounds read low 1.02 | S. cerevisiae deletion strains, locus YMR078C, strain ctf18, active compounds read low 0.999 | S. cerevisiae deletion strains, locus YMR125W, strain sto1, active compounds read low 1.03 | S. cerevisiae deletion strains, locus YMR129W, active compounds read low 1.02 | S. cerevisiae deletion strains, locus YMR205C, strain PFK2, active compounds read low 1.05 | S. cerevisiae deletion strains, locus YMR223W, strain ubp8, active compounds read low 1.02 | S. cerevisiae deletion strains, locus YMR231W, strain pep5, active compounds read low 1.03 | S. cerevisiae deletion strains, locus YMR263W, strain SAP30, active compounds read low 0.999 and 1 | S. cerevisiae deletion strains, locus YMR307W, strain GAS1, active compounds read low 1.05 and 1.01 | S. cerevisiae deletion strains, locus YNL067W, strain RPL9B, active compounds read low 0.98 | S. cerevisiae deletion strains, locus YNL071W, strain lat1, active compounds read low 1.03 | S. cerevisiae deletion strains, locus YNL128W, strain TEP1, active compounds read low 0.985 | S. cerevisiae deletion strains, locus YNL153C, strain GIM3, active compounds read low 0.992 | S. cerevisiae deletion strains, locus YNL175C, strain NOP13, active compounds read low 0.995 | S. cerevisiae deletion strains, locus YNL183C, strain NPR1, active compounds read low 0.944 | S. cerevisiae deletion strains, locus YNL197C, strain WHI3, active compounds read low 1.02 | S. cerevisiae deletion strains, locus YNL209W, strain ssb2, active compounds read low 1.04 | S. cerevisiae deletion strains, locus YNL224C, strain SQS1, active compounds read low 1 | S. cerevisiae deletion strains, locus YNL233W, strain BNI4, active compounds read low 1 | S. cerevisiae deletion strains, locus YNL248C, strain rpa49, active compounds read low 1.02 | S. cerevisiae deletion strains, locus YNL250W, strain rad50, active compounds read low 0.982 | S. cerevisiae deletion strains, locus YNL271C, strain bni1, active compounds read low 0.982 | S. cerevisiae deletion strains, locus YNL298W, strain CLA4, active compounds read low 1 | S. cerevisiae deletion strains, locus YNL307C, strain MCK1, active compounds read low 0.994 | S. cerevisiae deletion strains, locus YNL322C, strain KRE1 (second series), active compounds read low 1.03 | S. cerevisiae deletion strains, locus YNL322C, strain KRE1, active compounds read low 0.992 | S. cerevisiae deletion strains, locus YNR049C, strain mso1, active compounds read low 1.04 | S. cerevisiae deletion strains, locus YNR052C, strain pop2, active compounds read low 0.991 | S. cerevisiae deletion strains, locus YOL006C, strain TOP1, active compounds read low 0.948 | S. cerevisiae deletion strains, locus YOL012C, strain htz1 0.82 | S. cerevisiae deletion strains, locus YOL147C, strain pex11, active compounds read low 0.986 | S. cerevisiae deletion strains, locus YOR001W, strain rrp6, active compounds read low 1.02 | S. cerevisiae deletion strains, locus YOR061W, strain CKA2, active compounds read low 0.988 | S. cerevisiae deletion strains, locus YOR069W, strain VPS5, active compounds read low 1 | S. cerevisiae deletion strains, locus YOR070C, strain gyp1, active compounds read low 1.02 | S. cerevisiae deletion strains, locus YOR080W, strain dia2, active compounds read low 1.03 | S. cerevisiae deletion strains, locus YOR083W, strain WHI5 (second series), active compounds read low 1 | S. cerevisiae deletion strains, locus YOR083W, strain WHI5, active compounds read low 1.01 | S. cerevisiae deletion strains, locus YOR106W, strain vam3, active compounds read low 1.03 | S. cerevisiae deletion strains, locus YOR136W, strain idh2, active compounds read low 0.997 | S. cerevisiae deletion strains, locus YOR144C, strain elg1, active compounds read low 0.992 | S. cerevisiae deletion strains, locus YOR184W, strain ser1, active compounds read low 1.01 | S. cerevisiae deletion strains, locus YOR231W, strain MKK1, active compounds read low 0.987 | S. cerevisiae deletion strains, locus YOR265W, strain rbl2, active compounds read low 1.02 | S. cerevisiae deletion strains, locus YOR270C, strain vph1, active compounds read low 1.05 | S. cerevisiae deletion strains, locus YOR290C, strain snf2, active compounds read low 1.01 | S. cerevisiae deletion strains, locus YOR316C, strain cot1, active compounds read low 0.984 | S. cerevisiae deletion strains, locus YPL051W, strain arl3, active compounds read low 1.04 | S. cerevisiae deletion strains, locus YPL055C, strain LGE1, active compounds read low 1 | S. cerevisiae deletion strains, locus YPL078C, strain atp4, active compounds read low 1.02 | S. cerevisiae deletion strains, locus YPL106C, strain sse1, active compounds read low 1.02 | S. cerevisiae deletion strains, locus YPL240C, strain hsp82, active compounds read low 1.03 | S. cerevisiae deletion strains, locus YPL241C, strain CIN2, active compounds read low 0.999 | S. cerevisiae deletion strains, locus YPL256C, strain CLN2, active compounds read low 0.977 | S. cerevisiae deletion strains, locus YPR119W, strain clb2, active compounds read low 0.987 | S. cerevisiae deletion strains, locus YPR141C, strain kar3, active compounds read low 0.99 | S. cerevisiae deletion strains, locus YPR163C, strain tif3, active compounds read low 0.982 | S. cerevisiae deletion strains, locus YPR167C, strain met16, active compounds read low 0.973 | S. cerevisiae deletion strains, strain wtn01, active compounds read low 0.991 | S. cerevisiae strains, strain wild type, active compounds read low 0.995
